This note sets out measurements from PubChem BioAssay (EPA / NIEHS).

Holding throughout (conditions): mRNA level, 48 h; actives raise or lower the signal
Read-out in test [1]: Bcl-2 (BAX) gene, BAX (gene 581)
Description: LTEA_HepaRG_BAX: Life Technologies and Expression Analysis (LTEA) Assay for Bcl-2 (BAX) gene using HepaRG (AID 2283470). An outline of the steps:
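Gene expression measured by Fluidigm qRT-PCR with three housekeeping genes for normalisation. HepaRG cells, plated 48 h beforehand, treated 48 h at up to 100 uM (8-point, half-log) in 0.5% DMSO. Bidirectional fitting versus DMSO.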

Read-out in test [2]: adenosine kinase (ADK) gene, ADK (gene 132)
Description: LTEA_HepaRG_ADK: Life Technologies and Expression Analysis (LTEA) Assay for adenosine kinase (ADK) gene using HepaRG (AID 2283471). An outline of the steps:
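Read-out is ADK transcript level measured by qRT-PCR and normalised to three housekeeping genes. Cells are human HepaRG, dosed for 48 h at up to 100 uM in 0.5% DMSO. Gain or loss of signal is fitted against DMSO controls.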

Read-out in test [3]: Alpha-fetoprotein (AFP) gene, AFP (gene 174)
Description: LTEA_HepaRG_AFP: Life Technologies and Expression Analysis (LTEA) Assay for Alpha-fetoprotein (AFP) gene using HepaRG (AID 2283472). An outline of the steps: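 AFP transcript measured by TaqMan qRT-PCR with three housekeeping genes for normalization, after 48 h chemical treatment of HepaRG cells (top 100 uM, half-log steps, 0.5% DMSO). Gain or loss fitted against vehicle.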

Read-out in the next test: BCL2L11 (gene 10018)
Description: LTEA_HepaRG_BCL2L11: Life Technologies and Expression Analysis (LTEA) Assay for Bcl-2 (BCL2L11) gene using HepaRG (AID 2283473). An outline of the steps: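 Human hepatic HepaRG cultures are treated 48 h with test chemicals (maximum 100 uM, 0.5% DMSO vehicle). Expression of BCL2L11 is measured by qRT-PCR against ACTB, GAPDH and POLR2A, with activity in either direction scored relative to vehicle.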

Read-out in test [4]: Apolipoprotein A-V (APOA5) gene, APOA5 (gene 116519)
As to the kind of experiment: LTEA_HepaRG_APOA5: Life Technologies and Expression Analysis (LTEA) Assay for Apolipoprotein A-V (APOA5) gene using HepaRG (AID 2283474). An outline of the steps:
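Concentration-response of APOA5 expression in HepaRG: eight half-log doses to 100 uM, 48 h, qRT-PCR normalized to ACTB/GAPDH/POLR2A, bidirectional fitting with 0.5% DMSO as baseline.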

Read-out in test [5]: Apoptosis regulator Bcl-2 (Homo sapiens) (UniProt P10415)
As to the kind of experiment: LTEA_HepaRG_BCL2: Life Technologies and Expression Analysis (LTEA) Assay for Bcl-2 gene using HepaRG (AID 2283475). An outline of the steps: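 qRT-PCR of BCL2 transcript, normalized to three housekeeping genes (ACTB, GAPDH, POLR2A), after 48 h chemical exposure of HepaRG cells; concentrations top 100 uM with half-log dilutions, 0.5% DMSO vehicle, duplicates; changes up or down fitted relative to vehicle.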

Read-out in test [6]: Bcl-2 (BID) gene, BID (gene 637)
Description: LTEA_HepaRG_BID: Life Technologies and Expression Analysis (LTEA) Assay for Bcl-2 (BID) gene using HepaRG (AID 2283476). An outline of the steps: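 Duplicate 48 h treatments of HepaRG cells in serum-free induction medium spanned 100 uM downward in half-log steps, 0.5% DMSO. Transcript change quantified by qRT-PCR against three housekeeping genes, fitted up or down versus DMSO.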

Read-out in a further test: Caspase-3 (Homo sapiens) (UniProt P42574)
Description: LTEA_HepaRG_CASP3: Life Technologies and Expression Analysis (LTEA) Assay for cysteine-aspartic acid protease (CASP3) using HepaRG (AID 2283477). An outline of the steps: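 Transcript-level assay: CASP3 mRNA in human HepaRG after 48 h treatment, eight half-log concentrations from 100 uM in 0.5% DMSO, quantified by qRT-PCR.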

Read-out in test [7]: Cytochrome P450 (CYP24A1), CYP24A1 (gene 1591)
Description: LTEA_HepaRG_CYP24A1: Life Technologies and Expression Analysis (LTEA) Assay for Cytochrome P450 (CYP24A1) using HepaRG (AID 2283478). An outline of the steps:
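Gene expression of CYP24A1 by TaqMan qRT-PCR in HepaRG after 48 h treatment, highest concentration 100 uM; activity fitted in both directions relative to DMSO vehicle.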

Read-out in test [8]: cysteine-aspartic acid protease (CASP8), CASP8 (gene 841)
Description: LTEA_HepaRG_CASP8: Life Technologies and Expression Analysis (LTEA) Assay for cysteine-aspartic acid protease (CASP8) using HepaRG (AID 2283480). An outline of the steps:
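Concentration-response in duplicate up to 100 uM (half-log steps, 0.5% DMSO) on differentiated HepaRG cultures for 48 h. Expression change of CASP8 mRNA is determined by TaqMan qRT-PCR with housekeeping-gene normalization.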

Read-out in test [9]: Cytochrome P450 (CYP2B6), CYP2B6 (gene 1555)
Description: LTEA_HepaRG_CYP2B6: Life Technologies and Expression Analysis (LTEA) Assay for Cytochrome P450 (CYP2B6) using HepaRG (AID 2283481). An outline of the steps:
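Human HepaRG, 48 h dosing, 0.5% DMSO vehicle, top dose 100 uM. CYP2B6 transcript by qRT-PCR, housekeeping-normalized, bidirectional curve fit.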

Read-out in test [10]: Cytochrome P450 2C19 (Homo sapiens) (UniProt P33261)
As to the kind of experiment: LTEA_HepaRG_CYP2C19: Life Technologies and Expression Analysis (LTEA) Assay for CYP2C19 using HepaRG (AID 2283482). An outline of the steps:
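Endpoint: CYP2C19 mRNA change, bidirectional fit vs 0.5% DMSO. Cells: HepaRG, 48 h exposure, eight-point series topping at 100 uM. Quantitation: qRT-PCR normalized to ACTB, GAPDH, POLR2A.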

Read-out in another test: CYP2C8 (gene 1558)
Description: LTEA_HepaRG_CYP2C8: Life Technologies and Expression Analysis (LTEA) Assay for CYP2C8 using HepaRG (AID 2283483). An outline of the steps:
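This is a transcriptional endpoint in HepaRG cultures: 48 h exposure, highest concentration 100 uM. CYP2C8 mRNA is quantified by TaqMan qRT-PCR.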

Read-out in a further test: CYP2C9 (gene 1559)
Description: LTEA_HepaRG_CYP2C9: Life Technologies and Expression Analysis (LTEA) Assay for CYP2C9 using HepaRG (AID 2283484). An outline of the steps: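 Eight-point concentration-response (highest 100 uM, half-log dilutions) in HepaRG cells for 48 h; CYP2C9 expression by qRT-PCR normalized to ACTB, GAPDH, POLR2A. Bidirectional fit, DMSO baseline.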

Read-out in another test: CYP2E1 (gene 1571)
Description: LTEA_HepaRG_CYP2E1: Life Technologies and Expression Analysis (LTEA) Assay for CYP2E1 using HepaRG (AID 2283485). An outline of the steps: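 CYP2E1 transcript measured by Fluidigm qRT-PCR against three housekeeping genes in human HepaRG cells treated 48 h (top 100 uM, half-log steps, 0.5% DMSO vehicle). Gain or loss fitted relative to DMSO baseline.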

Read-out in the next test: CYP4A11 (gene 1579)
As to the kind of experiment: LTEA_HepaRG_CYP4A11: Life Technologies and Expression Analysis (LTEA) Assay for CYP4A11 using HepaRG (AID 2283486). An outline of the steps:
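Human hepatic HepaRG cultures receive duplicate 48 h exposures across a concentration-response series topping at 100 uM. Expression changes in CYP4A11 are measured by qRT-PCR relative to DMSO controls.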

Read-out in test [11]: Cytochrome P450 3A4 (Homo sapiens) (UniProt P08684)
Description: LTEA_HepaRG_CYP3A4: Life Technologies and Expression Analysis (LTEA) Assay for CYP3A4 using HepaRG (AID 2283487). An outline of the steps:
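HepaRG, 48 h exposure, 8-pt CRC from 100 uM (half-log), 0.5% DMSO, duplicates; serum-free induction medium. Readout: CYP3A4 mRNA, qRT-PCR, ACTB/GAPDH/POLR2A normalization. Bidirectional fit vs DMSO.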

Read-out in test [12]: DNA damage-inducible transcript 3 (DDIT3), DDIT3 (gene 1649)
As to the kind of experiment: LTEA_HepaRG_DDIT3: Life Technologies and Expression Analysis (LTEA) Assay for DNA damage-inducible transcript 3 (DDIT3) using HepaRG (AID 2283488). An outline of the steps: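 DDIT3 transcript was quantified by qRT-PCR with ACTB/GAPDH/POLR2A normalization after 48 h chemical treatment of differentiated HepaRG cells in 0.5% DMSO. Dosing was eight-point, half-log, top 100 uM, duplicate wells. Curves fitted bidirectionally versus DMSO.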

Read-out in test [13]: Pro-epidermal growth factor (Homo sapiens) (UniProt P01133)
Description: LTEA_HepaRG_EGF: Life Technologies and Expression Analysis (LTEA) Assay for Epidermal growth factor (EGF) using HepaRG (AID 2283489). An outline of the steps:
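Concentration-response mRNA assay: HepaRG cells dosed 48 h (max 100 uM, 0.5% DMSO), EGF measured by qRT-PCR and normalized to ACTB/GAPDH/POLR2A.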

Read-out in test [14]: Cytochrome P450 (CYP1A2), CYP1A2 (gene 1544)
Description: LTEA_HepaRG_CYP1A2: Life Technologies and Expression Analysis (LTEA) Assay for Cytochrome P450 (CYP1A2) using HepaRG (AID 2283479). An outline of the steps:
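In duplicate wells, HepaRG cultures maintained in 0.5% DMSO were treated 48 h across an 8-point, half-log series topping at 100 uM; phenobarbital (1 mM) served as induction control. Expression was read by qRT-PCR.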

Active and inactive are the calls of the source. The calls were made as follows: active = hit-call score of the fitted dose curve at least 0.9, where 1 is the maximum; inactive = score below 0.9.

Sequence of Caspase-3 (Homo sapiens) (P42574 whole entry, looked up): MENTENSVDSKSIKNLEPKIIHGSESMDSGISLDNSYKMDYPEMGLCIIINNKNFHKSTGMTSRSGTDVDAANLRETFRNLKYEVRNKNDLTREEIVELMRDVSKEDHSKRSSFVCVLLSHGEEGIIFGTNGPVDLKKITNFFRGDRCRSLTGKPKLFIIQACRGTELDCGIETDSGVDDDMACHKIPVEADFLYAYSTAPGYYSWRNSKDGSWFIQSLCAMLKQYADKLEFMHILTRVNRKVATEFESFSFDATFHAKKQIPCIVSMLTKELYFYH
Sequence of Apoptosis regulator Bcl-2 (Homo sapiens) (P10415 whole entry, looked up): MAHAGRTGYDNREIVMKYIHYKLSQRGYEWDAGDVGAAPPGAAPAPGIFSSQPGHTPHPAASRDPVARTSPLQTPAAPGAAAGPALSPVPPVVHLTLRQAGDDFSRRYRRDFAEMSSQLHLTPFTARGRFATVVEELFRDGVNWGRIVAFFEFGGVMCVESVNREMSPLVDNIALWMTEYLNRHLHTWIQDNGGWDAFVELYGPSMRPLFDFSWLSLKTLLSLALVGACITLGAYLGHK
Sequence of Cytochrome P450 2C19 (Homo sapiens) (P33261 whole entry, looked up): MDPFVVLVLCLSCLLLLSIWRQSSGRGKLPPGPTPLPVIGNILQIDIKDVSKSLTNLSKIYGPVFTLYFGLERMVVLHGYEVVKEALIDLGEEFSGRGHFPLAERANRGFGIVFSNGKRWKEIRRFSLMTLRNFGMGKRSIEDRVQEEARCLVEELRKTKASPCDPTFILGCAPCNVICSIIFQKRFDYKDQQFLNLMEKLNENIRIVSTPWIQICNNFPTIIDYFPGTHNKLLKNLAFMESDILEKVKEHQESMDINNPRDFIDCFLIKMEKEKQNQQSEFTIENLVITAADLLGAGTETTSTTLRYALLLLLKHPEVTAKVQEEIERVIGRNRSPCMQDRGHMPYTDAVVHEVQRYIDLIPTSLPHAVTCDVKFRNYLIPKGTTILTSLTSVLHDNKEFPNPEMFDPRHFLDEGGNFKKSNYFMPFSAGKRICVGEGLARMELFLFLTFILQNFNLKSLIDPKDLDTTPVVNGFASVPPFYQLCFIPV
Sequence of Cytochrome P450 3A4 (Homo sapiens) (P08684 whole entry, looked up): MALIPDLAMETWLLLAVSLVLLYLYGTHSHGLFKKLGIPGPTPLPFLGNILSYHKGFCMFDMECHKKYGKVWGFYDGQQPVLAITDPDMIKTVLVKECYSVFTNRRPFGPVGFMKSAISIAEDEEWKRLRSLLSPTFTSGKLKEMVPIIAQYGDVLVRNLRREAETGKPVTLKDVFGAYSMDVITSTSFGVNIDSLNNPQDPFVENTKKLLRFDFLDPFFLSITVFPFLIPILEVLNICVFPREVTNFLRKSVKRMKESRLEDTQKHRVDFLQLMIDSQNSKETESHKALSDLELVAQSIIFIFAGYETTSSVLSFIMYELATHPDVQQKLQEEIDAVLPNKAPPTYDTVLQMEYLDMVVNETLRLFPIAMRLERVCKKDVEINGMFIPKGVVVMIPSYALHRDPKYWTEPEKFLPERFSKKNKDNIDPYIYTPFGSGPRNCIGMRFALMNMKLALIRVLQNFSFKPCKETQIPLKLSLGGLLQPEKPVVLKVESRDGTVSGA

Turning to `COP(=S)(OC)Oc1ccc([N+](=O)[O-])c(C)c1`, the compound was called inactive (in test [1]; in test [2]; in [3]; with BCL2L11 (gene 10018); in test [4]; in test [5]). Further, the call (in test [6]; with Caspase-3 (Homo sapiens); in test [8]; in test [10]; with CYP2C8 (gene 1558); in the test with CYP2C9 (gene 1559)) was inactive. The compound was called inactive (with CYP2E1 (gene 1571); with CYP4A11 (gene 1579); in [11]; in test [12]; in test [13]). Besides, the AC50 (as a rule, the concentration at which the activity in the assay is half-maximal) in [7] is 0.00316 µM (active); in test [9], 4.75 µM (active).

Regarding `CC(C)=CC1C(C(=O)OCc2coc(Cc3ccccc3)c2)C1(C)C` (stereo not drawn), the outcome (in test [1]; in test [2]; in test [3]; with BCL2L11 (gene 10018); in test [4]; in test [5]) was inactive. Further, the result (in [6]; with Caspase-3 (Homo sapiens); in test [7]; in [14]; in [8]; with CYP2C8 (gene 1558)) was inactive. Moreover, the outcome (in the test with CYP2C9 (gene 1559); in test [12]; in [13]) was inactive. For the same compound, the AC50 in test [9] was 20.1 µM (active); in test [10] it was 15.5 µM (active); with CYP2E1 (gene 1571), 39.1 µM (active).

For the compound `CC1(C)CCC(=Cc2ccc(Cl)cc2)C1(O)Cn1cncn1` (stereo not drawn), the compound was called inactive (in test [1]; in [2]; in test [3]; with BCL2L11 (gene 10018); in [5]; in [6]). Further, the call (with Caspase-3 (Homo sapiens); in [7]; in test [8]; in the test with CYP2C9 (gene 1559); in [12]; in test [13]) was inactive. The AC50 was 49.8 µM (active) in [4]; 23.3 µM (active) in [14]; 2.72 µM (active) in test [9]; 5.03 µM (active) in test [10]; 27.1 µM (active) with CYP2E1 (gene 1571).

Take `CCN(CC)C(=O)C(C)Oc1cccc2ccccc12` (stereo not drawn): the call (in [1]; in [2]; in the test with BCL2L11 (gene 10018); in test [5]; in [6]; in the test with Caspase-3 (Homo sapiens)) was inactive. The call (in [7]; in [8]; in the test with CYP2C8 (gene 1558); with CYP2C9 (gene 1559); in test [12]; in [13]) was inactive. The AC50 in test [3] is 73.6 µM (active); in test [4], 79.3 µM (active); in [14], 26.4 µM (active); in [9], 12 µM (active); in test [10], 12.6 µM (active); with CYP2E1 (gene 1571), 73.5 µM (active). For the same compound, the AC50 in test [11] was 2.65 µM (active).
